According to PubChem BioAssay (NCATS):
Results filed as inconclusive are left out. Entries that show only a call come without a potency. Values without a mark were called inactive. Active and inactive are the calls of the source. The call rests on the fitted dose curve; in most records, active means well fitted inhibition curve with a large enough effect; inconclusive means small, poorly fitted or top-dose-only effect; inactive means no such curve, though single readings can be large or run the other way.

Test: Primary qHTS for inhibitors of nuclear receptor binding SET domain protein 2 (NSD2) in an RCH-ACV wild type WT cells (2C) (AID 1645877); further: nearly all actives have a fitted effect of over 70% in size
Conditions: RCH-ACV (leukaemia line) NSD2 WT (2C) viability, CellTiter-Glo, 72 h; series mostly up to 44.9 µM
Potency means the concentration at half of the fitted maximal effect.

Question: Which Potency does the source give for CC(C)c1nnc(-c2ccc(-c3ccccc3)nc2)n1-c1cccc2nonc12 here?
Answer: The Potency was “inactive”.

Question: For CC(=O)O[C@@H]1[C@@H](O)[C@H](C)O[C@@H](O[C@H]2[C@@H]3C=CO[C@@H](O[C@@H]4O[C@H](CO)[C@@H](O)[C@H](O)[C@H]4O)[C@@H]3[C@@]3(CO)O[C@@H]23)[C@@H]1OC(=O)/C=C/c1ccccc1, which Potency is on record?
Answer: Its Potency is “inactive”.

Question: Which activity change, negative = cell killing does the source give for C[C@@H]1O[C@@H](O[C@H]2[C@H](O)[C@@H](O[C@@H]3O[C@H](CO)[C@@H](O)[C@H](O[C@@H]4O[C@H](CO)[C@@H](O)[C@H](O)[C@H]4O)[C@H]3O)[C@H](O[C@H]3CC[C@@]4(C)C(=CC[C@@H]5C4CC[C@@]4(C)C5C[C@@H]5OC6(CC[C@@](C)(CO[C@@H]7O[C@H](CO)[C@@H](O)[C@H](O)[C@H]7O)O6)[C@@H](C)[C@@H]54)C3)O[C@@H]2CO)[C@H](O)[C@H](O)[C@H]1O (stereo partly drawn) here?
Answer: The activity change, negative = cell killing was -26.3% [at 9.23 µM].

Question: With OCc1ccc(O[C@@H]2O[C@H](CO)[C@@H](O)[C@H](O)[C@H]2O)cc1 as the compound, how does the Potency read?
Answer: Its Potency is “inactive”.

Question: With CN1c2ccccc2C(=O)N2CCC3c4ccccc4NC3C21 (stereo not drawn) as the compound, how does the Potency read?
Answer: The Potency was 2.01 µM (active).

Question: Which Potency does the source give for CC1CC(O)C2(OC1=O)OC1C(O)C3C4CCC5CC(OC6OC(CO)C(O)C(O)C6OC6OC(C)C(O)C(O)C6O)CCC5(C)C4CCC3(C)C1C2C (stereo not drawn) here?
Answer: Its Potency is “inactive”.

Question: Which Potency does the source give for COC(=O)c1cc(OC)c(O[C@@H]2O[C@@H](C)[C@H](O)[C@@H](O)[C@H]2O)c(OC)c1 here?
Answer: Its Potency is “inactive”.

Question: With C=C1CCC2C(C)(COC(C)=O)CCCC2(C)C1CCC(C)CC(=O)O (stereo not drawn) as the compound, how does the Potency read?
Answer: The Potency was “inactive”.

Question: For O=C1NC(Cc2ccccc2)C(=O)N2CCCC12 (stereo not drawn), which Potency is on record?
Answer: Its Potency is “inactive”.

Question: Which Potency does the source give for CCc1cc(CN2CC(C(=O)O)C2)sc1-c1noc(-c2ccc(Oc3ccccc3)cc2)n1 here?
Answer: The Potency was 10 µM (active).

Question: With OC[C@H]1O[C@@H](OCCc2ccccc2)[C@H](O[C@@H]2OC[C@](O)(CO)[C@H]2O)[C@@H](O)[C@@H]1O as the compound, how does the Potency read?
Answer: Its Potency is “inactive”.

Question: For C[C@@H]1C(=O)OC[C@H]2C(C(=O)O)=C[C@@H]3CC(C)(C)C[C@]312, which Potency is on record?
Answer: The Potency was “inactive”.

Question: With C=C1CCC2C(C)(C(=O)OC)CCCC2(C)C1CCC(C)CC(=O)O (stereo not drawn) as the compound, how does the Potency read?
Answer: The Potency was “inactive”.

Question: For CC1CCC2(C(=O)O)CCC3(C)C(=CCC4C5(C)CCC(OC(=O)/C=C/c6ccccc6)C(C)(C)C5CCC43C)C2C1C (stereo not drawn), which Potency is on record?
Answer: Its Potency is “inactive”.

Question: With Cc1cc(C)nc(NS(=O)(=O)c2ccc(NC(=S)NC(=O)COc3ccc(Br)cc3Cl)cc2)n1 as the compound, how does the Potency read?
Answer: The Potency was “inactive”.

Question: For COC(=O)C[C@H]1C(C)(C)[C@H](OC(C)=O)C2CC3=C4CC(=O)O[C@@H](c5ccoc5)[C@]4(C)CCC3[C@@]1(C)C2=O (stereo partly drawn), which Potency is on record?
Answer: The Potency was “inactive”.

Question: Which Potency does the source give for CC1(C)CCCC2(C)C=C(C(=O)O)C(O)CC12 (stereo not drawn) here?
Answer: The Potency was “inactive”.

Question: With C=C(C(=O)O)C1CCC2(C)CCCC(C)(O)C2C1 (stereo not drawn) as the compound, how does the Potency read?
Answer: The Potency was “inactive”.

Question: For CC(=O)C1=C(C)N(c2cccc(C(F)(F)F)c2)C(=O)N[C@H]1c1ccc(C#N)nc1, which activity change, negative = cell killing is on record?
Answer: Its activity change, negative = cell killing is -17.1% [at 9.23 µM].

Question: For Nc1ccc(-c2cccc3c(=O)cc(N4CCOCC4)oc23)cc1, which Potency is on record?
Answer: Its Potency is 1.83 µM (active).

Question: For CC(=O)O[C@@H]1[C@@H](CO)O[C@@](CO)(O[C@H]2O[C@H](COC(=O)/C=C/c3ccccc3)[C@@H](O)[C@H](O)[C@H]2O)[C@H]1O, which Potency is on record?
Answer: Its Potency is “inactive”.

Question: With Cc1ccc(-c2ccc3c(ccc4sc5c(c43)NC[C@@H](C)NC5=O)n2)cn1 as the compound, how does the Potency read?
Answer: The Potency was 16.6 µM (active).

Question: With Nc1nc2c(ncn2[C@@H]2O[C@@H]3COP(=O)(O)O[C@H]3[C@H]2O)c(=O)[nH]1 as the compound, how does the Potency read?
Answer: The Potency was “inactive”.

Question: Which Potency does the source give for CC(C)(C)Nc1nc(Nc2ccc(C(N)=O)cc2)cc(N)c1C#N here?
Answer: Its Potency is 1.45 µM (active).

Question: With Cc1cc(C(=O)Nc2cccc(C(=O)Nc3cccc(C(F)(F)F)c3)c2)on1 as the compound, how does the Potency read?
Answer: The Potency was “inactive”.

Question: With C#CC[C@H](c1nc2cc(Cl)ccc2c(=O)n1Nc1ccccc1)N(CCCN)C(=O)c1cccc(Cl)c1F as the compound, how does the Potency read?
Answer: Its Potency is 0.332 µM (active).

Question: For COc1cc(C)c(C(=O)O[C@H]2[C@@H](OC(C)=O)[C@H](n3ccc(=O)[nH]c3=O)O[C@@H]2CO)c(OC)c1, which Potency is on record?
Answer: Its Potency is “inactive”.

Question: With COc1c2c(c(C)c3c1C(=O)OC3)OC1(C)CC(O)C(C(C)(C)O)C(C)(CCC(=O)O)C1C2 (stereo not drawn) as the compound, how does the Potency read?
Answer: The Potency was “inactive”.
